# Reference: PubChem BioAssay
# “And” between values parts separate entries of the source, which are not always exact repeats. Equal values may be shown once. Results filed as inconclusive are left out. More than one record can exist for a structure, and the calls need not agree. The source made the active and inactive calls.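 Rule for the calls, unless noted: active = normalized viability below 100% at a tested concentration; inactive = the rest.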
# Key:
# [1] = growth inhibition of DIPG glioma cells, dose response, cell-based, SU-DIPG-XVII, MIPE5.0, CellTiter-Glo, qHTS (AID 1347060; cut-off not given, nearly all actives have AC50 up to about 26 µM;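 for AC50: cells exposed to compound for 48 hours before viability readout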); details: SU-DIPG-XVII viability, CellTiter-Glo ATP luminescence
# [2] = growth inhibition of DIPG glioma cells, dose response, cell-based, SU-DIPG-XIII, MIPE5.0, CellTiter-Glo, qHTS (AID 1347064; cut-off not given, nearly all actives have AC50 up to about 23 µM;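 for AC50: cells exposed to compound for 48 hours before the viability read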); details: SU-DIPG-XIII viability, CellTiter-Glo ATP luminescence
# [3] = growth inhibition of DIPG glioma cells, dose response, cell-based, SU-DIPG-IV, MIPE4.0, CellTiter-Glo, qHTS (AID 1347063; cut-off not given, nearly all actives have AC50 up to about 30 µM;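 note: compound exposure lasted 48 hours before the viability readout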); details: SU-DIPG-IV viability, CellTiter-Glo ATP luminescence
# [4] = viability loss in pontine glioma line – cell-based, SU-DIPG-XXV, MIPE5.0, CellTiter-Glo, qHTS, dose response (AID 1347065; cut-off not given, nearly all actives have AC50 up to about 26 µM;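 note: cells exposed to compound for 48 hours before ATP readout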); details: CellTiter-Glo ATP luminescence
# [5] = sensitizers of A549 cells to miR-34 induction, primary screen, imaging, A549 dox-inducible miR-34, nuclei and caspase counts (AID 1347080;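 active = compounds whose cell count with miR-34 switched on is under 0.7 times the count with it off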); details: A549 miR-34 inducible, Hoechst nuclei count, 48 h
# [6] = survival rescue of mitochondrial mutant cells in low glucose, primary screen, MELAS cybrids, Rieske KO mouse fibroblasts, CellTiter-Glo (AID 1508586;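 active = mean z-score across replicates of 1.96 or higher in either the MELAS or the Rieske mutant cell line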;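 note: z relative to plate mean and SD of compound and empty wells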)
# [7] = kinase inhibitors against Plasmodium liver-stage infection, cell-based, known kinase inhibitor set, luminescence, hepatoma host viability (AID 624392; call rule not given here;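 note: infected cells incubated roughly two days before readout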); details: Plasmodium liver stage in hepatoma cells, luciferase luminescence, concentration not given here; liver cell % of control: measured here: host liver cell viability; parasite % of control: stronger effect = lower value
# [8] = SU-DIPG-XXV glioma cell viability, MIPE5.0 library, qHTS (AID 1347068; cut-off not given, nearly all actives have IC50 up to about 30 µM;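 for IC50: cells exposed to compound for 48 hours before viability readout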)
# [9] = modifiers of HSF1 nuclear foci, imaging, Selleck Cancer Library (AID 1347162; in the data active = plate-normalised HSF1 focus index below about 0.46); details: human cells, at 10 µM; SSMD: measured here: HSF1 foci SSMD mean; cell count: measured here: cell number; plate-normalised HSF1 focus index: stronger effect = lower value
# [10] = JHH-DIPG-1 glioma cell viability, MIPE5.0 library, CellTiter-Glo luminescence, qHTS (AID 1347067; cut-off not given, nearly all actives have AC50 up to about 26 µM;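 note: cells exposed to compound for 48 hours before readout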); details: JHH-DIPG-1 glioma viability, CellTiter-Glo ATP luminescence
# [11] = circadian clock period modulators, cell-based, LOPAC library, luminescence reporter (AID 2774; call rule not given here;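 note: values are relative to mean of DMSO wells on each plate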); details: circadian reporter cells, at 7 µM, actives lie on both sides
# [12] = hESC survival regulators, cell-based (AID 493140; call rule not given here;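 note: cells exposed to compounds for four days before counting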); details: human embryonic stem cell survival screen; stronger effect = higher value
# [13] = liver-stage malaria parasite growth inhibition, primary screen, cell-based, HepG2, luciferase luminescence, HepG2 viability (AID 624349; in the data active = parasite load remaining mostly below about 12%, no sharp cut-off; inactive = mostly above about 10%;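 note: 100% = mean of DMSO negative control wells on the same plate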); details: P. berghei liver stage in HepG2, luciferase luminescence, concentration not given here; parasite load remaining: stronger effect = lower value; viability: measured here: HepG2 viability without parasites
# [14] = system: Hepatitis C virus NS3 helicase; test: HCV NS3 helicase inhibitors, primary screen, biochemical, fluorescence polarization, LOPAC1280 library (AID 687035; in the data active = inhibition above about 37%); details: Purified HCV NS3 helicase, Cy5-dT15 ssDNA binding fluorescence polarization; stronger effect = higher value; concentration not given here
# [15] = Cy5 fluorescence quenching or enhancement artefacts, artefact control for HCV NS3 helicase inhibitor project, biochemical, LOPAC1280 (AID 687037; call rule not given here); details: Cy5-DNA-NS3h complex fluorescence interference counterscreen
# [16] = inhibitors of Cryptococcus chitosan production, flow cytometry, Cibacron Brilliant Red staining (AID 1347148; call rule not given here;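 note: compound exposure lasted three days at 37 degrees C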); details: Cryptococcus neoformans chitosan, stronger effect = lower value; at 10 µM unless noted
# [17] = phospholipid biosynthesis inhibitors in animal cells, primary screen, cell-based, LOPAC library, screen 4 (AID 1347384; call rule not given here); details: phospholipid biosynthesis inhibition screen, at 10 µM
# [18] = viability rescue of complex I mutant cybrids, primary screen, cell-based, galactose medium, ATP luminescence (AID 1645843;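 active = z-score of at least 1.8 in each of two replicates, scored against plate mean and spread of sample wells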;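 note: positive z means more ATP and so rescue of galactose-driven cybrid death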); details: complex I mutant cybrid cells, 72 h, stronger effect = higher value
# [19] = ovarian cancer cell viability with rucaparib, profiling panel, oncology-focused library, rucaparib conditional (AID 1508598); details: patient-derived ovarian cancer cells, CellTiter-Glo viability, 144 h, stronger effect = lower value
# [20] = stronger effect = lower value, cell number ratio, induced over uninduced
# [21] = measured here: relative caspase fold change +Dox/-Dox
# [22] = measured here: total cells with miR-34 induction, stronger effect = lower value
# [23] = measured here: total cells without miR-34 induction
# [24] = MELAS cybrid survival, CellTiter-Glo 48 h, stronger effect = higher value
# [25] = Rieske KO mouse fibroblast survival, CellTiter-Glo 72 h
smiles,measurement,setting,value
C[C@@H]1Cc2c([nH]c3ccccc23)[C@@H](c2c(F)cc(/C=C/C(=O)O)cc2F)N1CC(C)(C)F,outcome,[1],inactive
same,outcome,[2],inactive
O=C(Nc1nc2cccc(-c3ccc(CN4CCS(=O)(=O)CC4)cc3)n2n1)C1CC1,AC50,[1],14.8 µM (active)
same,AC50,[3],29.6 µM (active)
same,AC50,[4],9.34 µM (active)
same,fold change,[5]; [20],0.924 (inactive)
same,fold change,[5]; [21],0.426
same,cell count,[5]; [22],6290
same,cell count,[5]; [23],6810
same,z-score,[6]; [24],-0.57 (inactive)
same,z-score,[6]; [25],-1.33
COC1=C2C[C@H](C)C[C@H](OC)[C@H](O)[C@@H](C)/C=C(/C)[C@H](OC(N)=O)[C@@H](OC)/C=C\C=C(\C)C(=O)NC(=CC1=O)C2=O,AC50,[1],0.235 µM (active)
same,AC50,[2],0.118 µM (active)
same,AC50,[4],0.417 µM (active)
CC(C)n1ncnc1-c1cn2c(n1)-c1ccc(O[C@@H](C)C(N)=O)cc1OCC2,AC50,[1],1.32 µM (active)
same,AC50,[2],1.05 µM (active)
same,AC50,[4],0.59 µM (active)
CNc1nccc(-c2cccnc2Oc2cc(C(=O)Nc3cccc(C(F)(F)F)c3)ccc2C)n1,liver cell % of control,[7],245% and 255% and 102%
same,parasite % of control,[7],0.405% (inactive) and 0.413% (active) and 75.6% (inactive)
same,AC50,[1],3.72 µM (active)
same,AC50,[3],13.2 µM (active)
same,AC50,[2],5.9 µM (active)
same,AC50,[4],5.9 µM (active)
same,IC50,[8],13.2 µM (active)
O=C1[C@H](Cc2ccc(O)cc2)N2C(=O)CCN(C(=O)NCc3ccccc3)[C@H]2CN1Cc1cccc2ccccc12,AC50,[1],4.17 µM (active)
same,AC50,[3],3.72 µM (active)
same,AC50,[4],3.32 µM (active)
same,SSMD,[9],1.66
same,cell count,[9],6950
same,plate-normalised HSF1 focus index,[9],1.09 (inactive)
CO[C@@H]1[C@@H](O)[C@H](O)[C@@H](n2c3c(Cl)cccc3c3c4c(c5c6cccc(Cl)c6[nH]c5c32)C(=O)NC4=O)O[C@H]1CO,AC50,[1],0.105 µM (active)
same,AC50,[3],0.209 µM (active)
same,AC50,[10],2.63 µM (active)
same,outcome,[8],inactive
COc1cc2ncnc(Nc3cccc(Cl)c3)c2cc1OC,period change,[11],0.545 h (inactive)
same,survival,[12],138 (inactive)
same,parasite load remaining,[13],63.9% (inactive)
same,viability,[13],78.3%
same,inhibition,[14],0% (inactive)
same,fluorescence ratio (interference),[15],1 (inactive)
same,AC50,[1],13.2 µM (active)
same,AC50,[3],18.7 µM (active)
same,AC50,[4],20.9 µM (active)
same,fold change,[5]; [20],1.29 (inactive) and 1.02 (inactive) and 0.9 (inactive)
same,fold change,[5]; [21],0.693 and 0.941 and 0.779
same,cell count,[5]; [22],2650 and 1830 and 6990
same,cell count,[5]; [23],2060 and 1800 and 7760
same,fold fluorescence,[16],5.72 [at 142 µM] (inactive)
same,outcome,[17],inactive
same,z-score,[6]; [24],-0.433 (inactive)
same,z-score,[6]; [25],0.126
same,z-score,[18],1.23 (inactive)
CNC(=O)c1cc(COc2nnc(Nc3ccc(Cl)cc3)c3ccoc23)ccn1,AC50,[1],16.6 µM (active)
same,AC50,[3],20.9 µM (active)
same,AC50,[10],5.9 µM (active)
same,fold change,[5]; [20],0.883 (inactive)
same,fold change,[5]; [21],0.896
same,cell count,[5]; [22],5140
same,cell count,[5]; [23],5820
same,SSMD,[9],-14.1
same,cell count,[9],4310
same,plate-normalised HSF1 focus index,[9],0.266 (active)
same,z-score,[6]; [24],-0.151 (inactive)
same,z-score,[6]; [25],0.512
same,viability,"[19]; at 0.000305 µM, OCI-C5x cells, with rucaparib 10 µM, 100% = cells with rucaparib alone",113% (inactive)
same,viability,"[19]; at 0.000305 µM, OCI-C5x cells, without rucaparib",111% (inactive)
same,viability,"[19]; at 0.000305 µM, OCI-P5x cells, with rucaparib 20 µM, 100% = cells with rucaparib alone",105% (inactive)
same,viability,"[19]; at 0.000305 µM, OCI-P5x cells, without rucaparib",114% (inactive)
same,viability,"[19]; at 0.00122 µM, OCI-C5x cells, with rucaparib 10 µM, 100% = cells with rucaparib alone",109% (inactive)
same,viability,"[19]; at 0.00122 µM, OCI-C5x cells, without rucaparib",117% (inactive)
same,viability,"[19]; at 0.00122 µM, OCI-P5x cells, with rucaparib 20 µM, 100% = cells with rucaparib alone",102% (inactive)
same,viability,"[19]; at 0.00122 µM, OCI-P5x cells, without rucaparib",109% (inactive)
same,viability,"[19]; at 0.00488 µM, OCI-C5x cells, with rucaparib 10 µM, 100% = cells with rucaparib alone",108% (inactive)
same,viability,"[19]; at 0.00488 µM, OCI-C5x cells, without rucaparib",113% (inactive)
same,viability,"[19]; at 0.00488 µM, OCI-P5x cells, with rucaparib 20 µM, 100% = cells with rucaparib alone",102% (inactive)
same,viability,"[19]; at 0.00488 µM, OCI-P5x cells, without rucaparib",108% (inactive)
same,viability,"[19]; at 0.0195 µM, OCI-C5x cells, with rucaparib 10 µM, 100% = cells with rucaparib alone",105% (inactive)
same,viability,"[19]; at 0.0195 µM, OCI-C5x cells, without rucaparib",105% (inactive)
same,viability,"[19]; at 0.0195 µM, OCI-P5x cells, with rucaparib 20 µM, 100% = cells with rucaparib alone",104% (inactive)
same,viability,"[19]; at 0.0195 µM, OCI-P5x cells, without rucaparib",109% (inactive)
same,viability,"[19]; at 0.0781 µM, OCI-C5x cells, with rucaparib 10 µM, 100% = cells with rucaparib alone",109% (inactive)
same,viability,"[19]; at 0.0781 µM, OCI-C5x cells, without rucaparib",110% (inactive)
same,viability,"[19]; at 0.0781 µM, OCI-P5x cells, with rucaparib 20 µM, 100% = cells with rucaparib alone",101% (inactive)
same,viability,"[19]; at 0.0781 µM, OCI-P5x cells, without rucaparib",109% (inactive)
same,viability,"[19]; at 0.313 µM, OCI-C5x cells, with rucaparib 10 µM, 100% = cells with rucaparib alone",108% (inactive)
same,viability,"[19]; at 0.313 µM, OCI-C5x cells, without rucaparib",113% (inactive)
same,viability,"[19]; at 0.313 µM, OCI-P5x cells, with rucaparib 20 µM, 100% = cells with rucaparib alone",103% (inactive)
same,viability,"[19]; at 0.313 µM, OCI-P5x cells, without rucaparib",111% (inactive)
same,viability,"[19]; at 1.25 µM, OCI-C5x cells, with rucaparib 10 µM, 100% = cells with rucaparib alone",106% (inactive)
same,viability,"[19]; at 1.25 µM, OCI-C5x cells, without rucaparib",114% (inactive)
same,viability,"[19]; at 1.25 µM, OCI-P5x cells, with rucaparib 20 µM, 100% = cells with rucaparib alone",98.5% (active)
same,viability,"[19]; at 1.25 µM, OCI-P5x cells, without rucaparib",108% (inactive)
same,viability,"[19]; at 5 µM, OCI-C5x cells, with rucaparib 10 µM, 100% = cells with rucaparib alone",114% (inactive)
same,viability,"[19]; at 5 µM, OCI-C5x cells, without rucaparib",128% (inactive)
same,viability,"[19]; at 5 µM, OCI-P5x cells, with rucaparib 20 µM, 100% = cells with rucaparib alone",103% (inactive)
same,viability,"[19]; at 5 µM, OCI-P5x cells, without rucaparib",109% (inactive)
